Experimental data published in PubChem BioAssay AID686978 (National Center for Advancing Translational Sciences (NCATS), 2013).
Out of some 420,000 compounds screened, about 64,000 (15%) were called active. Roughly 27% stayed inconclusive and do not appear here. The list is a sample of the results. Unmarked numbers belong to inactive results. The call rests on the fitted dose curve; in most records, active means well fitted inhibition curve with a large enough effect; inconclusive means small, poorly fitted or top-dose-only effect; inactive means flat fitted curve, though single readings scatter.
On the % scale 0 is the no-effect control and ±100 the full control effect; potency means the concentration at half of the fitted maximal effect.

Test: qHTS for Inhibitors of human tyrosyl-DNA phosphodiesterase 1 (TDP1): qHTS in cells in absence of CPT; further: nearly all actives have a fitted effect of over 55% in size
Settings: DT40 Tdp1-/- hTDP1 cells, no CPT, ATP luminescence, 48 h; activity change, negative = growth inhibition: at 46.2 µM (top of the series)
Summary of the method: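 A cellular qHTS used chicken DT40 cells lacking endogenous Tdp1 but carrying stably transfected human TDP1. Compounds were applied without camptothecin, and cell growth kinetics were judged by ATP-dependent luminescence after ≥48 hr.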
With `CC(=O)Nc1nc(C)c(-c2csc(Nc3ccc(S(N)(=O)=O)cc3)n2)s1` the “activity change, negative = growth inhibition” value was -28.2%. With `Cc1cc2nnc(SCC(=O)N3CCN(c4ccccc4)CC3)n2c(N)n1` the “activity change, negative = growth inhibition” value was -5.96%. For `O=C1[C@@H](c2ccccc2)[C@@H](c2ccccc2)N1c1cccnc1`, the Potency was 8.2 µM (active). In the case of `Cc1ccc(NC(=S)NC(=O)/C=C/c2ccc(Cl)cc2)cc1`, the “activity change, negative = growth inhibition” value is reported as -25.3%. For `O=C(NCc1ccco1)c1nc(-c2ccccc2)n(-c2ccccc2)n1`, the “activity change, negative = growth inhibition” value was -18.6%. For `Cc1nn(CC(=O)NCCc2ccccc2)c(=O)c2cc3occc3n12`, the “activity change, negative = growth inhibition” value was 30.7%. For `N=c1n(CCc2ccccc2)c2ccccc2n1Cc1ccccc1F`, the Potency was 5.17 µM (active). In the case of `COc1ccc(NC(=O)CCCC2CCCCC2)c(OC)c1`, the “activity change, negative = growth inhibition” value is reported as -16.4%. With `Cc1ccc(S(=O)(=O)NN=C2CC(C)(C)CC(=O)C2(C)C)cc1` the “activity change, negative = growth inhibition” value was -14.2%. In the case of `CCNc1nc(N)nc(Oc2ccc(OCC)nn2)n1`, the “activity change, negative = growth inhibition” value is reported as -5.62%. For `CCN1C(=O)C(CC(=O)Nc2cc(C)ccc2C)SC1=Nc1ccc(S(N)(=O)=O)cc1` (centres undefined), the “activity change, negative = growth inhibition” value was -22.5%. For `CC(C)Oc1ccc(CCc2nnc(SCC(=O)O)n2-c2ccccc2)cc1`, the “activity change, negative = growth inhibition” value was 5.27%. For `O=C(NCCCN1CCCCCC1)c1ccc(N2CCCC2=O)cc1`, the “activity change, negative = growth inhibition” value was -2.76%. With `CCOc1ccc(N2C(=O)CC(N(O)c3ccccc3)C2=O)cc1` (centres undefined) the “activity change, negative = growth inhibition” value was -1.45%. In the case of `CCCOc1ccccc1-c1nc(SCCC(=O)O)n[nH]1`, the “activity change, negative = growth inhibition” value is reported as -26.8%. In the case of `Cc1ccc(NC(=O)C(C)OC(=O)Cc2c[nH]c3ccccc23)cc1S(=O)(=O)N1CCOCC1` (centres undefined), the “activity change, negative = growth inhibition” value is reported as -5.52%. For `COC(=O)C1(S(=O)(=O)C2(C(=O)OC)CCCC2)CCCC1`, the “activity change, negative = growth inhibition” value was -4.39%. With `Cc1ccc(S(=O)(=O)NC(=O)N2CCCC(C)(C)C2)cc1` the “activity change, negative = growth inhibition” value was -5.23%. For `Cn1c(SCC(=O)NC2CCCCC2)nnc1-c1cc2ccccc2o1`, the “activity change, negative = growth inhibition” value was -21.8%. In the case of `CC1=NN(c2ccc(Cl)c(C(=O)O)c2)C(=O)/C1=C/c1ccc(-c2ccccc2[N+](=O)[O-])o1`, the “activity change, negative = growth inhibition” value is reported as 2.39%. In the case of `Cn1c(NCc2cccnc2)nc2cc(-c3ccc(F)cc3)sc2c1=O`, the “activity change, negative = growth inhibition” value is reported as -1.95%. In the case of `COc1ccc(-c2nc3scc(CCNS(=O)(=O)c4cc(F)ccc4OC)n3n2)cc1OC`, the Potency is reported as 20.6 µM (active). In the case of `O=[N+]([O-])c1cc(Br)c(O)c(/C=N/Nc2nc3ccccc3s2)c1`, the Potency is reported as 18.4 µM (active). With `Cc1ccc(-n2c(SCC(=O)Nc3ccc4c(c3)OCO4)nnc2-c2ccoc2C)cc1` the “activity change, negative = growth inhibition” value was -24.3%. For `C[C@@H](NC(=O)c1nc[nH]c1C(=O)N1CCN(C(=O)OC(C)(C)C)CC1)c1ccccc1`, the “activity change, negative = growth inhibition” value was -23.7%. For `Cc1c(C=O)n(C)n(-c2ccccc2)c1=O`, the “activity change, negative = growth inhibition” value was -0.628%. In the case of `O=C(Nc1ccc(OC(F)(F)F)cc1)c1cc2c(=O)n3ccccc3nc2s1`, the “activity change, negative = growth inhibition” value is reported as -10.7%. In the case of `CC[C@]12c3[nH]c4ccc(Cl)cc4c3CCN1C(=O)[C@@H](CC(=O)NCCN1CCOCC1)C[C@@H]2C(=O)N1CCN(C(=O)C2CC2)CC1`, the “activity change, negative = growth inhibition” value is reported as -1.26%. For `CC(=O)c1ccc(S(=O)(=O)N2CCN(C(=O)/C=C/c3ccc4ccccc4n3)CC2)cc1`, the “activity change, negative = growth inhibition” value was -17.9%. In the case of `NC1=NC(=O)C2(COC(c3ccccc3Cl)OC2)S1` (centres undefined), the “activity change, negative = growth inhibition” value is reported as 0.828%. For `CC(C)c1cc(C(=O)N(C)C2CCCN(Cc3ccccc3F)C2)n(C)n1` (centres undefined), the Potency was 25.9 µM (active). In the case of `CCOC(=O)c1ccc(NC(=O)CSc2nc3c([nH]c4ccccc43)c(=O)n2C)cc1`, the Potency is reported as 9.2 µM (active). For `CN(C(=O)CN(CCO)CC(=O)N(C)C(C)(C)Cc1ccccc1)C(C)(C)Cc1ccccc1`, the “activity change, negative = growth inhibition” value was -1.77%. With `Cc1nnc(C)c2c(C)n(N)c(C)c12` the “activity change, negative = growth inhibition” value was -3.03%. For `CNC(=O)CN1C(=O)c2cccnc2Sc2ccccc21`, the “activity change, negative = growth inhibition” value was -14.7%. In the case of `CC(C)c1ccc(S(=O)(=O)NC2CCCC2)cc1`, the “activity change, negative = growth inhibition” value is reported as -9.9%. With `CCOC(=O)c1cnc(-n2nc(C)cc2C)nc1-n1nc(C)cc1C` the “activity change, negative = growth inhibition” value was -15.7%. For `Cc1cc2oc3ccc(NCCC4CCCN4C)cc3c(=O)c2cc1C` (centres undefined), the Potency was 16.4 µM (active). In the case of `CCC(CO)Oc1cc(NC(=O)c2ccc(Cl)cc2)c2ncn(C(C)C)c2c1` (centres undefined), the “activity change, negative = growth inhibition” value is reported as -23.1%. For `CN(c1ccccc1)S(=O)(=O)c1cccc(C(=O)NNC(=O)c2ccncc2)c1`, the “activity change, negative = growth inhibition” value was -24.1%. For `COc1ccc(-n2ccn(CC(=O)Nc3ccc(C)c(C)c3)c(=O)c2=O)cc1OC`, the “activity change, negative = growth inhibition” value was 8.27%. In the case of `CCC(=O)Nc1cc(C(F)(F)F)ccc1N1CCCC1`, the “activity change, negative = growth inhibition” value is reported as -2.98%. For `Cn1sc(NC(=O)c2ccccc2)nc1=O`, the “activity change, negative = growth inhibition” value was -26.2%. In the case of `Fc1ccccc1OCCCCn1cncn1`, the “activity change, negative = growth inhibition” value is reported as -6.12%. For `COc1ccc(-c2nc3cnc(N(C)C)nc3n(Cc3cccs3)c2=O)cc1`, the “activity change, negative = growth inhibition” value was 31.8%. With `CC(C)(C)OC(=O)CNC(=O)c1[nH]cnc1C(=O)N[C@@H](CCCCN)C(=O)OC(C)(C)C` the “activity change, negative = growth inhibition” value was -11.3%. In the case of `Cc1cc2cc3n(c2nn1)N=C(Cl)CC3`, the Potency is reported as 11.6 µM (active). In the case of `CC(C)c1ccc(NC(=O)C2CCN(c3nc(-c4ccc(C(C)C)cc4)no3)CC2)cc1`, the Potency is reported as 13 µM (active). In the case of `CCOc1cccc(NC(=O)CC#N)c1`, the “activity change, negative = growth inhibition” value is reported as -6.7%. For `Cc1cc(C)cc(NC(=O)CCN2C(=O)c3ccccc3C2=O)c1`, the “activity change, negative = growth inhibition” value was -11.8%. In the case of `CCOC(=O)C1=C(CNC2CCCCC2)NC(=O)NC1c1cc(C)ccc1C` (centres undefined), the Potency is reported as 20.6 µM (active). In the case of `O=c1c2ccccc2ncn1/N=C/c1ccccc1`, the “activity change, negative = growth inhibition” value is reported as -4.26%. With `COCCNc1cc(NCCOC)c([N+](=O)[O-])cc1[N+](=O)[O-]` the “activity change, negative = growth inhibition” value was 13.4%. For `COc1ccc(Nc2nc(Cl)nc(NCc3ccco3)n2)cc1`, the “activity change, negative = growth inhibition” value was -25.1%.
